An excerpt weighted towards active compounds, which were near 1.5% of everything screened.
MRP resist rev = reverses drug resistance mediated by MRP. H69AR cells + 2 uM doxorubicin, CellTiter-Glo, 72 h. differential viability (reversal), % at 10 µM. hit rate 0.04% among 85,000. AID 602;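 active = viability drop by adding the cancer drug above about 55%, with treated viability meeting a 40% cutoff, limit read from the data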;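 note: viability without doxorubicin minus viability with 2 µM doxorubicin for each compound; larger differential means the compound sensitizes cells more to doxorubicin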
MRP1 act = MRP-1 activation; H69AR cells + doxorubicin, viability rescue, CellTiter-Glo; viability increase, % at 10 µM; hit rate 0.61% among 140,000; AID 799;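 active = viability gain under doxorubicin at or above a set limit, the compound median plus 3 SD, cut at about 4.7% in these data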;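 note: MRP-1 overexpressing cells given doxorubicin 25 µM after compound pretreatment; 18-22 h compound pretreatment then 72 h with doxorubicin before readout; 0% = doxorubicin-only wells and 100% = vehicle-treated cells without doxorubicin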
DAT uptake mod = modulates human dopamine transporter uptake under cocaine; LLC-PK1 hDAT cells, [14C]-dopamine uptake with cocaine IC80; actives deviate in either direction; B-score at 10 µM; hit rate 1.3% among 110,000; AID 449768;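 active = Z score or B-score, a plate-position-corrected score, falls beyond the plate's 99.7% confidence bounds, in either direction; inactive = both scores lie inside the 99.7% bounds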;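 note: scored against the spread of the other compound wells on the same plate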
* marks the source's active call; other numbers are inactive results; . = no result given.

SMILES	MRP resist rev	MRP1 act	DAT uptake mod
O=C(Nc1cccc(Cl)c1)c1c(O)c2c(n(Cc3ccco3)c1=O)CCCC2	-5	.	0.037
COc1ccc(OCC(=O)N2CCN(Cc3c[nH]c4ccccc34)CC2)cc1	-10	-4	4.3*
O=C(Nc1cccc(Cl)c1)c1c(O)c2c(n(Cc3ccccc3)c1=O)CCCC2	.	5.6*	.
O=[N+]([O-])/C=C1\NCCN1Cc1ccc(Cl)nc1	.	-2	.
CCN(CC)C1=NC(=[N+](CC)CC)c2ccccc21	4	-2	-3*
CNCC1(c2ccccc2)CCCC1	-4	-2	-7.4*
O=C(CSC1c2ccccc2-c2ccccc21)N/N=C/c1ccccc1O	-17	-3	0.86
CCc1ccc(C(=O)C23CN4CN(CN(C4)C2)C3)cc1	6	-1	0.34
CCNCC1(c2ccc(OC)c(OC)c2)CCCC1	-2	-1	0.39
O=C(COc1ccccc1)N1CCN(Cc2c[nH]c3ccccc23)CC1	7	-2	0.031
Cc1c(/C=C2/CC3C4CC=C5CC(O)CCC5(C)C4CCC3(C)C2=O)cnn1C (configuration not stated)	36	.	.
COc1ccc(C)cc1NC(=O)c1c(C)nn(Cc2ccccc2)c1Cl	.	4.8*	.
CCCCn1c(O)c(C=NC2CC3CCC2(C)C3(C)C)c(=O)[nH]c1=O (configuration not stated)	-25	-1	-0.19
CN1CC[C@@H](c2ccc(F)cc2)[C@H](COc2ccc3c(c2)OCO3)C1	.	.	-0.6
CCOc1ccc(NC(=O)c2c(C)nn(Cc3ccccc3)c2Cl)cc1	.	2	.
